# Numbering of substitutions follows the chain as printed; changes in the protein carry UniProt numbers. The full ranking holds about 16,000 sequences; the median of “ka relative to ugcaugu” is about 0.096, and the highest 2% start at about 0.35. Shown is part of a subset that was picked to be rich in the highest values.
# T1: RBFOX1 RRM RbFoxmut (Fox-RRM*) (Homo sapiens, UniProt Q9NWB1 109-208, R118D;E147R;N151S;E152T)
# T1 sequence: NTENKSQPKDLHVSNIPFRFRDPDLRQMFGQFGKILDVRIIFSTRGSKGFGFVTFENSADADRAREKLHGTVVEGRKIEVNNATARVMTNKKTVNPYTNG
# B1: UUGGUUA (DNA:RNA)
# RNA: GGGAGACCGGAAUUCAGAUUGUCCUUGGUUAUUAAAUCCCGUCGUAGCCACCA
# DNA 1: CAATCTGAATTCCGGTCTCCC
# DNA 2: TGGTGGCTACGACGGGATT
# B2: AUGACAU (DNA:RNA)
# RNA: B1 RNA with U25A, G28A, U29C, U30A, A31U
# DNA 1: CAATCTGAATTCCGGTCTCCC
# DNA 2: TGGTGGCTACGACGGGATT
# B3: CAAGGUA (DNA:RNA)
# RNA: B1 RNA with U25C, U26A, G27A, U29G
# DNA 1: CAATCTGAATTCCGGTCTCCC
# DNA 2: TGGTGGCTACGACGGGATT
# B4: UCUUGCG (DNA:RNA)
# RNA: B1 RNA with U26C, G27U, G28U, U29G, U30C, A31G
# DNA 1: CAATCTGAATTCCGGTCTCCC
# DNA 2: TGGTGGCTACGACGGGATT
# B5: UCUAAUU (DNA:RNA)
# RNA: B1 RNA with U26C, G27U, G28A, U29A, A31U
# DNA 1: CAATCTGAATTCCGGTCTCCC
# DNA 2: TGGTGGCTACGACGGGATT
# B6: AUACAAA (DNA:RNA)
# RNA: B1 RNA with U25A, G27A, G28C, U29A, U30A
# DNA 1: CAATCTGAATTCCGGTCTCCC
# DNA 2: TGGTGGCTACGACGGGATT
# B7: GGAUCUA (DNA:RNA)
# RNA: B1 RNA with U25G, U26G, G27A, G28U, U29C
# DNA 1: CAATCTGAATTCCGGTCTCCC
# DNA 2: TGGTGGCTACGACGGGATT
# B8: GUCCCCG (DNA:RNA)
# RNA: B1 RNA with U25G, G27C, G28C, U29C, U30C, A31G
# DNA 1: CAATCTGAATTCCGGTCTCCC
# DNA 2: TGGTGGCTACGACGGGATT
# B9: CGCUAUG (DNA:RNA)
# RNA: B1 RNA with U25C, U26G, G27C, G28U, U29A, A31G
# DNA 1: CAATCTGAATTCCGGTCTCCC
# DNA 2: TGGTGGCTACGACGGGATT
# B10: UGCUAUG (DNA:RNA)
# RNA: B1 RNA with U26G, G27C, G28U, U29A, A31G
# DNA 1: CAATCTGAATTCCGGTCTCCC
# DNA 2: TGGTGGCTACGACGGGATT
# B11: UGUAUGU (DNA:RNA)
# RNA: B1 RNA with U26G, G27U, G28A, U30G, A31U
# DNA 1: CAATCTGAATTCCGGTCTCCC
# DNA 2: TGGTGGCTACGACGGGATT
# B12: CUGUAUG (DNA:RNA)
# RNA: B1 RNA with U25C, G28U, U29A, A31G
# DNA 1: CAATCTGAATTCCGGTCTCCC
# DNA 2: TGGTGGCTACGACGGGATT
# B13: UGUAGGU (DNA:RNA)
# RNA: B1 RNA with U26G, G27U, G28A, U29G, U30G, A31U
# DNA 1: CAATCTGAATTCCGGTCTCCC
# DNA 2: TGGTGGCTACGACGGGATT
# B14: GGUCAUC (DNA:RNA)
# RNA: B1 RNA with U25G, U26G, G27U, G28C, U29A, A31C
# DNA 1: CAATCTGAATTCCGGTCTCCC
# DNA 2: TGGTGGCTACGACGGGATT
# B15: CCCUGUA (DNA:RNA)
# RNA: B1 RNA with U25C, U26C, G27C, G28U, U29G
# DNA 1: CAATCTGAATTCCGGTCTCCC
# DNA 2: TGGTGGCTACGACGGGATT
# B16: CUGUGUA (DNA:RNA)
# RNA: B1 RNA with U25C, G28U, U29G
# DNA 1: CAATCTGAATTCCGGTCTCCC
# DNA 2: TGGTGGCTACGACGGGATT
# B17: GUCCUGU (DNA:RNA)
# RNA: B1 RNA with U25G, G27C, G28C, U30G, A31U
# DNA 1: CAATCTGAATTCCGGTCTCCC
# DNA 2: TGGTGGCTACGACGGGATT
# B18: GUCAUGU (DNA:RNA)
# RNA: B1 RNA with U25G, G27C, G28A, U30G, A31U
# DNA 1: CAATCTGAATTCCGGTCTCCC
# DNA 2: TGGTGGCTACGACGGGATT
# B19: GGUCAUG (DNA:RNA)
# RNA: B1 RNA with U25G, U26G, G27U, G28C, U29A, A31G
# DNA 1: CAATCTGAATTCCGGTCTCCC
# DNA 2: TGGTGGCTACGACGGGATT
# B20: UGCUAUC (DNA:RNA)
# RNA: B1 RNA with U26G, G27C, G28U, U29A, A31C
# DNA 1: CAATCTGAATTCCGGTCTCCC
# DNA 2: TGGTGGCTACGACGGGATT
# Biological target: T1, RBFOX1 RRM RbFoxmut (Fox-RRM*)
# Assay: EMSA; HiTS-Eq, 1 nM pool, 10 min; buffer printed only for the single-RNA assays: 10 mM Tris pH 7.5, 150 mM NaCl, 3.4 mM EDTA, 0.001% NP-40, 30 C
# Settings: tags: His6 N-terminal (pET28a); label: 5' 32P
# Summary of the method: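 Relative association constants, normalised to the cognate motif, were derived by comparing read counts of each RNA species with those of the control reaction. The RNA sequenced was the free fraction, separated by 8% native PAGE after a 10 min equilibration in 50 µL of 1 nM 5′-radiolabelled RNA (7 randomized nucleotides) with increasing concentrations of purified wild-type or mutant RbFox RRM.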
row,Binder,binding signal
1,B1,0.155 KA relative to UGCAUGU
2,B2,0.0668 KA relative to UGCAUGU
3,B3,0.124 KA relative to UGCAUGU
4,B4,0.168 KA relative to UGCAUGU
5,B5,0.0829 KA relative to UGCAUGU
6,B6,0.0876 KA relative to UGCAUGU
7,B7,0.154 KA relative to UGCAUGU
8,B8,0.0635 KA relative to UGCAUGU
9,B9,0.184 KA relative to UGCAUGU
10,B10,0.863 KA relative to UGCAUGU
11,B11,0.914 KA relative to UGCAUGU
12,B12,1.11 KA relative to UGCAUGU
13,B13,0.126 KA relative to UGCAUGU
14,B14,0.152 KA relative to UGCAUGU
15,B15,0.201 KA relative to UGCAUGU
16,B16,0.281 KA relative to UGCAUGU
17,B17,0.135 KA relative to UGCAUGU
18,B18,0.288 KA relative to UGCAUGU
19,B19,0.512 KA relative to UGCAUGU
20,B20,0.255 KA relative to UGCAUGU
